The values that follow come from PubChem BioAssay AID1645882 (National Center for Advancing Translational Sciences (NCATS), 2021).

Values joined by “and” are separate entries in the source; they are usually repeats but may differ in a detail not shown here. Equal values may be shown once. Hit rate of the full screen: of about 16,000 compounds, about 120 (0.75%) were called active. Not shown: some 4% with an inconclusive outcome. Many of the other results were omitted from the sample, so actives are more common in it than they were. Where a structure was tested more than once in an assay, its records may differ in their call. A number with no mark means an inactive call. Calls come from the whole dose curve; as a rule, active = well fitted inhibition curve with a large enough effect; inconclusive = small, poorly fitted or top-dose-only effect; inactive = no such curve, though single readings can be large or run the other way.
Potency is the fitted concentration of half-maximal effect.

Rap guanine nucleotide exchange factor 3 (Homo sapiens), sequence (O95398 whole entry, looked up): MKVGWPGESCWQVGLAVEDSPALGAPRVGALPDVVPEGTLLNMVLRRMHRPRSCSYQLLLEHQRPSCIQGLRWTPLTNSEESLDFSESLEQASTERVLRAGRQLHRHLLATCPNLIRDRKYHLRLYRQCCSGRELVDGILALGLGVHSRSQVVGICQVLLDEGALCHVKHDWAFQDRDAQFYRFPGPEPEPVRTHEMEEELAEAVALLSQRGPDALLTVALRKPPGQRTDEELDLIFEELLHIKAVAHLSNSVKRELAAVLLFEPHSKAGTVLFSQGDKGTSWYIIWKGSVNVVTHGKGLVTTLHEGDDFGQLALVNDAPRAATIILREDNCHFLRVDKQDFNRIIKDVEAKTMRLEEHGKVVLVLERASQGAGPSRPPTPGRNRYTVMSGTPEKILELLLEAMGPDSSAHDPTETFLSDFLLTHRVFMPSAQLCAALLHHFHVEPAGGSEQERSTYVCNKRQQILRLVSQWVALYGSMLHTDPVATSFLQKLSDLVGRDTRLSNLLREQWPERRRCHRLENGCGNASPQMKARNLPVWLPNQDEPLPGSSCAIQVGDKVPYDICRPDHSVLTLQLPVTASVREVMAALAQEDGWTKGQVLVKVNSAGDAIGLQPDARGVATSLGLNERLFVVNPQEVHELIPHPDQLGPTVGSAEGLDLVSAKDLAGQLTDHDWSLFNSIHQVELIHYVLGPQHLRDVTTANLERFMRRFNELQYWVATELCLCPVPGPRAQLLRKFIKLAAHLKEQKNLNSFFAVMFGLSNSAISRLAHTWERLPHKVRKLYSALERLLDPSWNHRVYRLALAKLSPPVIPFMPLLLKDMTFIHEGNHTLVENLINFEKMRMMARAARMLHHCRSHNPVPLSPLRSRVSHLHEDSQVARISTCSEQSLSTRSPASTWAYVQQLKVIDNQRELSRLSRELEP

The target of this assay is Rap guanine nucleotide exchange factor 3 (Homo sapiens) (UniProt O95398). Briefly: Validation qHTS for antagonist of cAMP-regulated guanine nucleotide exchange factor 3 (EPAC1). Note: nearly all actives have a fitted effect of over 75% in size. The following applies: EPAC1 Rap1B-BODIPY-GDP exchange, fluorescence; series mostly up to 150 µM; activity change, negative = inhibition: at the top concentration. The essentials:
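EPAC1 (100 nM) mixed with 250 nM RAP1B-BODIPY-GDP and 50 uM GDP; compounds in concentration series, 5 min at room temperature. Fluorescence (ex 480/em 540 nm) read every 5 min for 30 min; normalized to ATA control and DMSO.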
(In general: Quantitative high-throughput screening tests each substance at several concentrations.)
As for `CCN(CC)CCOc1ccccc1OC`, the “activity change, negative = inhibition” value is 3.14%.
For `N#C/C(=C\c1ccc(O)c(O)c1)C(=O)NCCCCc1ccccc1`, the Potency was 100 µM (active).
`CCCCCCCCCCCCCC[N+](C)(C)C`: the Potency entry was “inactive”.
`CCCC(=O)c1cc(O)c(O)cc1O`: the Potency is 63.1 µM (active).
On the same count and under the same terms, the same measure for `Nc1ncnc2c1nc(Br)n2[C@H]1O[C@H]2COP(=O)(O)O[C@H]2[C@@H]1O`: 2.51 µM (active).
As to `COc1cc(=O)n2c(c1C(=O)N(C)Cc1nonc1C)CCN(Cc1ccsc1)CC2`, the “activity change, negative = inhibition” value was 11.6%.
On to `COc1ccc2c(c1)[C@@]1(C)CCC[C@](C)(CO)C1CC2` (some centres undefined), for which the “activity change, negative = inhibition” value was -3.59%.
With `[N-]=[N+]=Nc1nc2c(N)ncnc2n1C1OC(CO)C(O)C1O` (centres undefined), the “activity change, negative = inhibition” value was -15.6%.
In the case of `Nc1ncnc2c1nc(Br)n2[C@@H]1O[C@H]2COP(=O)(O)O[C@@H]2[C@@H]1O`, the Potency was 2.82 µM (active).
On the same count and under the same terms, as for `O=C(O)c1cc(-c2ccccc2)nc2ccccc12`, the entry is “inactive”.
For `Cc1ccc(CN2C[C@H](Sc3ccccn3)C[C@H]2C(=O)Nc2ccc3sc(C)nc3c2)c(C)c1`, the “activity change, negative = inhibition” value is 2.23%.
On the same count and under the same terms, as for `CCCCCCCCCCCCC(O)C(=O)O` (centres undefined), the figure is -12.9% [at 15.3 µM].
For `Nc1ccc(O)c(C(=O)O)c1`, the “activity change, negative = inhibition” value is 0.11%.
Consider `Cc1ccccc1C1(CC(=O)N2CCN(C)CC2)CC(=O)N(Cc2ccncc2)C1=O` (centres undefined), for which the “activity change, negative = inhibition” value is 20.6%.
Same read-out and setting: the same measure for `O=S(=O)(c1ccccc1)N1CCC2(CCCN(c3ccccc3)C2)CC1`: 5.08%.
The same measure, in the same setting: as for `Cc1ccc2c(c1)CN(CCC(=O)NCc1cc(C)n(C)n1)CC(C)O2` (centres undefined), the figure is 5.77%.
For the compound `Fc1ccc(N2CCN(Cc3ccc4c(c3)CN(Cc3cccn3-c3cccnc3)CCO4)CC2)cc1`, the “activity change, negative = inhibition” value was -5.67%.
As to `CCCCCCCCCCCCN1[C@@H](CC(=O)O)c2cc(C(F)(F)F)ccc2S1(=O)=O`, the Potency was 89.1 µM (active).
Consider `O=c1cc(-c2ccc(O)c(O)c2)oc2cc(OC3OC(CO)C(O)C(O)C3O)cc(O)c12` (centres undefined), for which the Potency was 39.8 µM (active).
Consider `Cc1cc(NC(=O)Nc2ccc(N(C)C)cc2)c2cc(F)cc(F)c2n1`, for which the “activity change, negative = inhibition” value is -16.4%.
As to `CC1(COc2ccc(CC3SC(=O)NC3=O)cc2)CCCCC1` (centres undefined), the Potency was 35.5 µM (active) and the activity change, negative = inhibition was 12.3% [at 15.3 µM].
Regarding `O=c1c(O)cc(C2Oc3cc(O)cc(O)c3CC2O)cc2c(C3Oc4cc(O)cc(O)c4CC3O)cc(O)c(O)c12` (centres undefined), the Potency is 39.8 µM (active).
Take `CC1COC2=C1C(=O)C(=O)c1c2ccc2c1CCCC2(C)C` (centres undefined): the “activity change, negative = inhibition” value was -18.5%.
Take `O=C(O)c1cc2ccccc2c(Cc2c(O)c(C(=O)O)cc3ccccc23)c1O`: the Potency was 50.1 µM (active).
In the case of `O=c1c(-c2ccccc2)nc2cnc(Oc3cccc(Cl)c3)nc2n1C[C@H]1CCCO1`, the Potency entry was “inactive”.
As to `CCCCCCCCCCC/C=C\C/C=C\CCCC(=O)O`, the “activity change, negative = inhibition” value is -8.31% [at 15.3 µM].
The same measure, in the same setting: as for `CCOc1ccc(S(=O)(=O)O)c2cccnc12`, the figure is 11.2%; as for `CN(C)c1ccc(/C=C/c2ccnc3c(-c4ccccc4)cccc23)cc1`, 17.8%; as for `O=c1c(-c2ccccc2)nc2cncnc2n1Cc1ccccc1`, 2.28%.
Turning to `Cc1ccccc1C1(CC(=O)N2CC3(C)CC2CC(C)(C)C3)CC(=O)N(Cc2cccnc2)C1=O` (centres undefined), the “activity change, negative = inhibition” value was -2.13%.
`CCCCCCC[n+]1ccc(C)c2ccccc21`: the “activity change, negative = inhibition” value was 11.7%.
On to `Cc1cc(-c2ccc(N=Nc3ccc4c(S(=O)(=O)O)cc(S(=O)(=O)O)c(N)c4c3O)c(C)c2)ccc1N=Nc1ccc2c(S(=O)(=O)O)cc(S(=O)(=O)O)c(N)c2c1O`, for which the Potency was 20 µM (active) and 50.1 µM (active) and 31.6 µM (active).
As to `CC1CC[C@@]2(C(=O)O)CC[C@]3(C)C(=CCC4[C@@]5(C)CCC(O)C(C)(C)C5CC[C@@]43C)C2C1C` (some centres undefined), the “activity change, negative = inhibition” value was 4.6%.
With `O=S(=O)(O)c1cc(I)c(O)c2ncccc12`, the “activity change, negative = inhibition” value was 15.7%.
Take `CCCCCCCCCCCC[N+](C)(C)Cc1ccccc1`: the “activity change, negative = inhibition” value was 0.907%.
Turning to `O=C(Nc1ccc(Cl)cc1)Nc1ccc(Cl)c(Cl)c1`, the “activity change, negative = inhibition” value was -10.1%.
As to `COc1ccc(C(C)=O)cc1`, the “activity change, negative = inhibition” value is 18.3%.
The same measure, in the same setting: as for `Cc1cccc(CNC(=O)c2cnn(-c3nccc(-c4ccccc4F)n3)c2C)n1`, the figure is 18.3%; as for `COc1ccc(-n2c(=O)c(CCc3ccccc3)nc3cnc(N4CCNCC4)nc32)cc1`, 10.6%.
As for `COc1cc(OC)c(OC)cc1CN1CCC(n2cc(C(=O)N3CCCCC3)nn2)CC1`, the Potency entry was “inactive”.
In the case of `CC(C)(C)OC(=O)NS(=O)(=O)NOCc1ccccc1`, the “activity change, negative = inhibition” value was 18.2%.
Same read-out and setting: as for `CCCCCCCCN1[C@@H](CC(=O)O)c2cc(C(F)(F)F)ccc2S1(=O)=O`, the figure is 9.17%.
For `Cn1c(=O)c(-c2ccccc2)nc2cnc(Nc3ccccc3)nc21`, the “activity change, negative = inhibition” value is 19.1%.
